The panel holds about 79,000 compounds, 15% with a hit somewhere; the sample as a whole holds those more often. A number with no mark means an inactive call. Cut-off read from the data, not from the text of the source: active = growth inhibition above about 70%; inactive = the rest.

This is an account of results in PubChem BioAssay (NCI).

This assay in a line: NCI Yeast Anticancer Drug Screen. Data for the mlh1 strain (AID 171).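 Note: 0% = growth of vehicle-treated control cultures of the same strain.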 The note with it: S. cerevisiae mlh1 strain growth inhibition; at 1.2 µM; hits give high values. Summed up:
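Inhibition values reflect reduced yeast growth in the presence of compound, referenced to vehicle controls, using a strain chosen for its alteration in DNA repair or cell cycle control.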
Consider `CNC(=O)OCc1c(COC(=O)NC)c(C)n(-c2ccc(Cl)c(Cl)c2)c1C`, for which the growth inhibition is -26%.
As for `COc1ccc2nc(N/N=C/c3sccc3C)cc(C)c2c1`, the growth inhibition is 8%.
Consider `O=C(O)/C=C\C(=O)NNc1ccc(Br)cc1`, for which the growth inhibition was -2%.
For the molecule `COc1ccc2nc3cccc([N+](=O)[O-])c3c(NCCCO)c2c1`, the growth inhibition is 35%.
As to `CCN(CC)CCSc1c2ccccc2nc2cc(NCC(=O)Nc3ccccc3-c3ccccc3NC(=O)CNc3ccc4c(SCCN(CC)CC)c5ccccc5nc4c3)ccc12`, the growth inhibition was -12%.
In the case of `Cc1ccc(N(C=O)c2c([N+](=O)[O-])cc([N+](=O)[O-])c3c2=[N+]([O-])CN=3)cc1` it was -1%; in that of `COc1ccc(C(=O)OCCc2ccccc2)cc1`, 0%.
Consider `COc1ccc(C(=O)NCCN(C)C)c2nc3ccccc3cc12`, for which the growth inhibition is 26%.
The figure for `NCC(O)CSCc1ccc(Cl)cc1` (stereo unspecified) is -5%; for `O=c1[nH]c(=O)n(CCCO)cc1F` it is -30%.
As to `COc1ccc(/C(=N/O)c2ccccc2C2=Nc3ccccc3C(NCc3ccccc3)O2)cc1C` (stereo unspecified), the growth inhibition is -6%.
For the molecule `CCCC(=O)OC(OC(=O)CCC)c1ccc([N+](=O)[O-])o1`, the growth inhibition was -5%.
Regarding `O=C(/C(=C/c1ccccc1)CBr)c1ccccc1`, the growth inhibition is 3%.
In the case of `O=C(Cc1ccccc1F)NC1=C(Cl)C(=O)c2ccccc2C1=O` it was -2%; in that of `Cc1cccc(N2CCN(C(=O)/C(=C/c3ccccc3)NC(=O)c3ccccc3)CC2)c1`, -1%.
For `c1cc(Nc2ccc3c(c2)OCO3)c2cc(C3CCCCC3)ccc2n1`, the growth inhibition was -1%.
